GPR151 ag – activates the human receptor GPR151; Q8TDV0; PathHunter beta-arrestin GPR151 cells, luminescence; activation, % at 11.2 µM; 650,000 compounds, 1% hits; AID 1508602; in the data active means activation above about 4.9%;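 further: 0% = median of compound wells and 100% = cells with positive control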
FBW7 act – human FBW7 E3 ligase activation, primary screen | AlphaScreen FBW7–phospho-cyclin E peptide binding, activator screen | normalized activity (activation), % at 26.1 µM | 650,000 compounds, 0.13% hits | AID 1259310; in the data active means normalized activity above about 1.9%;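 further: purified mutant Fbw7 with reduced substrate affinity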
Target sequence (Q969H0 whole entry, looked up): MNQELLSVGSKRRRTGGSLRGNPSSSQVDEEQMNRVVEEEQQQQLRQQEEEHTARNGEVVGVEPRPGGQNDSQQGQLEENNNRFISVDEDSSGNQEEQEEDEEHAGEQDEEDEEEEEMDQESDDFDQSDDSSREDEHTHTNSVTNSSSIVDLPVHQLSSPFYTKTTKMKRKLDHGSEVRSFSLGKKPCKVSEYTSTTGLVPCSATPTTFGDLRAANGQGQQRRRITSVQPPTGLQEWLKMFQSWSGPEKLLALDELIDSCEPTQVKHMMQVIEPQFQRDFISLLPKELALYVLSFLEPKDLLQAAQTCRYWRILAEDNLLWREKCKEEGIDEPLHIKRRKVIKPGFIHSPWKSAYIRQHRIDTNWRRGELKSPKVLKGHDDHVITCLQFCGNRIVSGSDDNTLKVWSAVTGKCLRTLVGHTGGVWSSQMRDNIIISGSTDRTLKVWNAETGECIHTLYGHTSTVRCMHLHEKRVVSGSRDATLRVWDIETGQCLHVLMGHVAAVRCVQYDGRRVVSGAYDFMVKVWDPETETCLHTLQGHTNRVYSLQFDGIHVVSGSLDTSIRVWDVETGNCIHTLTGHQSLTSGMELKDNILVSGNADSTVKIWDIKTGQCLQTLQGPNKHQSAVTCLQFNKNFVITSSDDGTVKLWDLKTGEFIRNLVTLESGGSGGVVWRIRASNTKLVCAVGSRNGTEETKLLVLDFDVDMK
TEAD-YAP inh – TEAD-YAP interaction inhibition; AID 1259422; HEK-TIYL cells, TEAD-Gal4/YAP UAS-luciferase luminescence; 640,000 compounds, 1.4% hits; inhibition, % at 9.12 µM; in the data active means inhibition above about 32%;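 further: 0% = median of test compound wells and 100% = reference inhibitor wells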
MITF primary – inhibitors of human MITF | O75030 | AlphaScreen MITF homodimerization, bead proximity signal | inhibition, % at 2.6 µM | 650,000 compounds, 0.91% hits | AID 1259374; in the data active means inhibition above about 50%;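 further: 0% = vehicle wells with protein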
GPR151 confirm – confirmation of human GPR151 activators | shares compounds with GPR151 ag | GPR151 PathHunter beta-arrestin cells, luminescence, 90 min; % of EA-reagent control over plate median | activation, % at 11.2 µM | 6,700 tested, under 10 active;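 active means mean percent activation across replicates above the confirmation screen cutoff of 4.91%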
GPR119 ag – GPR119 activation, counter-screen for GPR151 activators; shares compounds with GPR151 ag; 6,700 compounds, 0.3% hits; GPR119 PathHunter beta-arrestin cells, luminescence, 90 min; 0 = compound-well median, 100 = enzyme-acceptor control; activation, % at 11.2 µM;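 active means mean percent activation in the counterscreen above 29.09%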;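 further: counterscreen on off-target GPR119 to flag nonselective hits from the GPR151 activator screen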
* marks the source's active call; other numbers are inactive results. A selection: hits, their analogues and other compounds. The true share with any hit is near 3.5%.

Results for Cc1ccc(C(=O)C2CCN(CC(=O)N3C(C)CCCC3C)CC2)cc1 (centres undefined) ?
GPR151 ag: 0; FBW7 act: 0; TEAD-YAP inh: -6; MITF primary: 11

How did COc1ccc(CNC(=O)CC2C(=O)NCCN2Cc2ccc(-c3ccccc3)cc2)cc1 (centres undefined) do in these assays?
GPR151 ag: 2; FBW7 act: 0; TEAD-YAP inh: 13; MITF primary: -2

Results for CCn1cc(CN2CCC(n3nccc3NC(=O)c3ccc(OC)cc3)CC2)cn1 ?
GPR151 ag: 5.2*; FBW7 act: 0; TEAD-YAP inh: 9; MITF primary: 6; GPR151 confirm: -1; GPR119 ag: -20

How did COc1ccc([N+](=O)[O-])cc1N(CC(=O)N1CCC(C(N)=O)CC1)S(C)(=O)=O do in these assays?
GPR151 ag: -3; FBW7 act: 0; TEAD-YAP inh: -13; MITF primary: -5

What do the screens show for `CCOC(=O)c1c(NC(=O)CSc2nc3ccccc3[nH]2)sc2c1CCCC2`?
GPR151 ag: 6.3*; FBW7 act: 0; TEAD-YAP inh: -24; MITF primary: 2; GPR151 confirm: 0; GPR119 ag: 0

Results for COC(=O)c1c(NC(=O)CSc2nnc(C)s2)sc(C(C)=O)c1C ?
GPR151 ag: 7.4*; FBW7 act: 0; TEAD-YAP inh: 3; MITF primary: 5; GPR151 confirm: 0; GPR119 ag: 7

What do the screens show for `O=S(=O)(NCc1nc(N2CCCC2)c2cc(Cl)ccc2n1)c1ccccc1F`?
GPR151 ag: 0; FBW7 act: 0; TEAD-YAP inh: -5; MITF primary: 12

How did O=C(O)c1cccc(N2C(=O)/C(=C/c3ccc(-c4ccc(Br)cc4)o3)C=C2c2ccccc2)c1 do in these assays?
GPR151 ag: -1; FBW7 act: 0; TEAD-YAP inh: -35; MITF primary: 11

What do the screens show for `O=C(Nc1ccc([N+](=O)[O-])cc1Cl)c1cc(Br)ccc1O`?
GPR151 ag: 1; FBW7 act: 0; TEAD-YAP inh: -70; MITF primary: 5

Results for O=[N+]([O-])c1cc([N+](=O)[O-])c2nonc2c1Nc1cccc(C(F)(F)F)c1 ?
GPR151 ag: 7.1*; FBW7 act: 1; TEAD-YAP inh: 6; MITF primary: 18; GPR151 confirm: 1; GPR119 ag: -10

How did Fc1ccc(C2CC(c3ccc(Br)cc3)=NN2c2nc(-c3ccccc3)c3cc(Br)ccc3n2)cc1 (centres undefined) do in these assays?
GPR151 ag: 5.8*; FBW7 act: 0; TEAD-YAP inh: 5; MITF primary: -2; GPR151 confirm: 0; GPR119 ag: 2

How did COc1ccc(CCN2C(=O)CCC2CCNCc2cccc(C(F)(F)F)c2)cc1 (centres undefined) do in these assays?
GPR151 ag: 12*; FBW7 act: 0; TEAD-YAP inh: 8; MITF primary: 8; GPR151 confirm: 0; GPR119 ag: 9

Results for CCN(CC)S(=O)(=O)c1ccc2c(c1)c(=O)c(C(=O)N(C)CC(OC)OC)cn2C ?
GPR151 ag: 0; FBW7 act: 0; TEAD-YAP inh: 6; MITF primary: 11

Results for O=C(CCl)N1CCCc2ccccc21 ?
GPR151 ag: 11*; FBW7 act: -1; TEAD-YAP inh: 17; MITF primary: -5; GPR151 confirm: 0; GPR119 ag: 2

Results for Cc1ccc(C(=O)NCc2ccco2)c(Cl)c1 ?
GPR151 ag: 8.7*; FBW7 act: 0; TEAD-YAP inh: -21; MITF primary: -4; GPR151 confirm: 0; GPR119 ag: 5

What do the screens show for `Cc1cccc(C)c1NC(=O)CSc1ncn[nH]1`?
GPR151 ag: 2; FBW7 act: 0; TEAD-YAP inh: -9; MITF primary: -17

What do the screens show for `CC(=O)NNc1cccc(Cl)c1`?
GPR151 ag: 6.1*; FBW7 act: 0; TEAD-YAP inh: 4; MITF primary: -10; GPR151 confirm: 0; GPR119 ag: -3

How did Cc1cnc(-c2ccc(C(=O)NC3CC3)cc2)nc1NCCCN1CCCC1=O do in these assays?
GPR151 ag: 5.2*; FBW7 act: 0; TEAD-YAP inh: 4; MITF primary: 11; GPR151 confirm: 1; GPR119 ag: 5

How did CCOC(=O)Cn1c(=NC(=O)c2cc(=O)c3ccccc3o2)sc2cc(F)ccc21 do in these assays?
GPR151 ag: 5.1*; FBW7 act: 0; TEAD-YAP inh: 1; MITF primary: -3; GPR151 confirm: 0; GPR119 ag: 3

Results for CCOC(=O)C(C(=O)Nc1ccccc1OC)C1CCCCC1 (centres undefined) ?
GPR151 ag: 5.1*; FBW7 act: 0; TEAD-YAP inh: 3; MITF primary: 4; GPR151 confirm: 0; GPR119 ag: -4

How did c1ccc2c(c1)sc1nnc(SCc3cn4cccnc4n3)n12 do in these assays?
GPR151 ag: 5.0*; FBW7 act: 0; TEAD-YAP inh: -9; MITF primary: 5; GPR151 confirm: -1; GPR119 ag: -12

How did COC(=O)c1c(N)sc(C)c1-c1cccc(Cl)c1 do in these assays?
GPR151 ag: 6.0*; FBW7 act: 0; TEAD-YAP inh: 1; MITF primary: -5; GPR151 confirm: 1; GPR119 ag: 18

Results for Cc1ccc(NC(=O)c2sc3nc(-c4cccs4)cc(C(F)(F)F)c3c2N)cc1 ?
GPR151 ag: -1; FBW7 act: 0; TEAD-YAP inh: 1; MITF primary: 3

How did O=C(Nc1ccccc1)N[C@H]1C[C@H]2C(=O)N3CCC[C@@H]3C(=O)N2C1 do in these assays?
GPR151 ag: 10*; FBW7 act: 1; TEAD-YAP inh: -15; MITF primary: 15; GPR151 confirm: 2; GPR119 ag: 19

Results for O=C(Cn1cnc2sc3c(c2c1=O)CCCC3)NCC(=O)N1CCC(Cc2ccccc2)CC1 ?
GPR151 ag: 0; FBW7 act: 0; TEAD-YAP inh: 9; MITF primary: -17

Results for COc1ccc(OC)c(S(=O)(=O)Nc2cc3c(C(C)=O)c(C)oc3c3ccccc23)c1 ?
GPR151 ag: 5.7*; FBW7 act: 0; TEAD-YAP inh: -3; MITF primary: -6; GPR151 confirm: 0; GPR119 ag: -6

How did Cc1cccc(-n2ncc3c(N4CCN(c5ccccc5)CC4)ncnc32)c1 do in these assays?
GPR151 ag: 0; FBW7 act: 0; TEAD-YAP inh: -8; MITF primary: -4

What do the screens show for `CN1CCN(CCOCCOc2c(Cl)cc(Cl)cc2Cl)CC1`?
GPR151 ag: -1; FBW7 act: 0; TEAD-YAP inh: 10; MITF primary: 44

What do the screens show for `Cc1cccc(NC(=O)c2cc3ccccc3oc2=O)c1`?
GPR151 ag: -2; FBW7 act: 0; TEAD-YAP inh: -38; MITF primary: 14
